Screens: PubChem BioAssay, National Center for Advancing Translational Sciences (NCATS)
IMPase cell inh – membrane-permeable compound that blocks inositol monophosphatase; P97697; 120,000 tested, under 10 active; AID 901; inhibition (IP1 accumulation), % at 46.1 µM; CHO-M1 cells, IP1 accumulation, HTRF TR-FRET ratio; active = well fitted curve in the direction sought with a large enough effect in the signal ratio, not every such curve was filed as active; inconclusive = small, poorly fitted or top-dose-only effect, or a change in a side signal; inactive = no such curve, though single readings can be large or run the other way; the % refers to the signal ratio;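 also: cells stimulated with carbachol in lithium chloride buffer; higher means more IMPase inhibition seen as more IP1 and lower FRET ratio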
Target sequence (P97697 whole entry, looked up): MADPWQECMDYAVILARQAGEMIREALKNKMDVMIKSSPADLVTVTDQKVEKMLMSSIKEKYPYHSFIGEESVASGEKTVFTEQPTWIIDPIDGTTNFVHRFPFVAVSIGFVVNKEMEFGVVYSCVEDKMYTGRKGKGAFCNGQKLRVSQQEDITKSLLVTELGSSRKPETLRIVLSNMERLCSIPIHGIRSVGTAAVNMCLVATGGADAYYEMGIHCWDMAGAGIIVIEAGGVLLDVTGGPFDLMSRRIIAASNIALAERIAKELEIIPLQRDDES
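Seeded CHO-M1 cells were dosed with compound at up to 46 uM, stimulated with carbachol for 30 min, then lysed in IP-One detection reagents. Higher IP1 lowers the TR-FRET signal.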
ALDH1A1 block – blocks purified human ALDH1A1 activity | hit rate 7.3% among 220,000 | P00352 | AID 1030 | Purified ALDH1A1, NADH fluorescence, propionaldehyde substrate | Potency, µM (top dose mostly 75.3 µM), hits mostly inhibitors; active = well fitted inhibition curve with a large enough effect, not every such curve was filed as active; inconclusive = small, poorly fitted or top-dose-only effect, or another doubt; inactive = no such curve, though single readings can be large or run the other way
NPSR antagonist – neuropeptide S receptor (human) antagonism, cAMP; CHO-NPSR cells, cAMP TR-FRET, antagonist mode; Potency, µM (doses to about 38.3 µM), actives largely listed as inhibitors; hit rate 1% among 220,000; AID 1461; also: nearly all actives have a fitted effect of over 50% in size
Target sequence (Q6W5P4 whole entry, looked up): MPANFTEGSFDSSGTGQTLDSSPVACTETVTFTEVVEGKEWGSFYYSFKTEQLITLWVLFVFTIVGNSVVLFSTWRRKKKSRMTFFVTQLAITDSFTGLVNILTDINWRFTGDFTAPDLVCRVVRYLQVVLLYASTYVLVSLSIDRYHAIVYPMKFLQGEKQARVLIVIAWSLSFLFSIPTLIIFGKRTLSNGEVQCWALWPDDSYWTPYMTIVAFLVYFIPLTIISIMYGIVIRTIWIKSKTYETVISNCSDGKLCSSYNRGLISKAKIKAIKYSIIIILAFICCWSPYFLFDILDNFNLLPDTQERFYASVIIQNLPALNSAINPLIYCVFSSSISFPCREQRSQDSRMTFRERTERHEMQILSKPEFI
ALOX12 inhib – 12-hLO (ALOX12) enzyme inhibition | purified 12-hLO, xylenol orange hydroperoxide absorbance | Potency, µM (highest dose often 57.1 µM), usual class: inhibitors | hit rate 0.12% among 150,000 | AID 1452; also: nearly all actives have a fitted effect of over 55% in size
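Xylenol orange chromogenic assay: hydroperoxide from 12hLO oxidises Fe(II), giving red-shifted Fe(III)-XO absorbance. Conditions: 150 nM enzyme, 40 uM arachidonic acid, 25 mM Hepes pH 7.0, 0.01% Triton X-100, 30 min, room temperature.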
IMPase Li cell – membrane-permeable IMPase blocker, potentiated with lithium. CHO-M1 cells, IP1 TR-FRET (IP-One), carbachol + lithium. hit rate 0.35% among 210,000. Potency, µM (top dose mostly 59.4 µM), most hits filed as inhibitors;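 also: IP1 builds up when IMPase is blocked and the TR-FRET signal falls; nearly all actives have a fitted effect of over 50% in size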
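Readout is a homogeneous TR-FRET IP1 immunoassay (Ex 320, Em 665 and 620), where raised cytosolic IP1 lowers signal. Cells were CHO-M1 treated 30 min at 37C with test compounds plus a little lithium; AC50 values came from Hill-equation fitting.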
HPGD inh – HPGD (human) dehydrogenase inhibition; purified HPGD, NADH fluorescence kinetic, PGE2 substrate; Potency, µM, actives largely listed as inhibitors; P15428; hit rate 4.3% among 150,000; active = well fitted inhibition curve with a large enough effect, not every such curve was filed as active; inconclusive = small, poorly fitted or top-dose-only effect, or another doubt; inactive = no such curve, though single readings can be large or run the other way
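NADH formation kinetics: reaction with 30 uM PGE2 and 1 mM NAD+ (final), 20 nM enzyme, Tris-HCl pH 8 with Tween 20, after 15 min compound preincubation at room temperature. Fluorescence change, last versus first of five reads.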
A number is an active result; – = inactive; ? = inconclusive; · = no result given; [ ] = remark or other dose. In the library only some 8.9% were active in any assay of this set; here they are far more common. Unless noted, calls follow the shape of the dose curve; as a rule, active = well fitted curve in the direction sought with a large enough effect; inconclusive = small, poorly fitted or top-dose-only effect, or another doubt; inactive = no such curve, though single readings can be large; an effect the other way counts as inactive or inconclusive.

SMILES | IMPase cell inh | ALDH1A1 block | NPSR antagonist | ALOX12 inhib | IMPase Li cell | HPGD inh
O=C(CSc1nc2ccccc2c(=O)n1-c1ccc(Cl)cc1)N/N=C/C=C/c1ccccc1[N+](=O)[O-] | · | ? | – | – | – | –
O=C(CCc1nnc(CCCc2ccccc2)o1)NC(C1CC1)C1CC1 | · | – | – | · | – | ·
CCOC(=O)C1C(c2cc(OC)c(O)c(OC)c2)NC(=S)NC1(O)C(F)(F)F (stereo not drawn) | · | – | – | – | – | –
COc1ccc(/C=N/Nc2ccccn2)cc1OC | · | · | – | · | · | ·
COc1cc(CNC2CCCCC2OC)cc(OC)c1 (stereo not drawn) | · | – | – | · | – | ·
O=C(c1ccc(N2CCN(C3CC(=O)N(c4ccc(F)cc4)C3=O)CC2)cc1)c1cccnc1 (stereo not drawn) | – | – | – | – | – | –
COc1ccc(OC)c(N=C2C(=O)Nc3ccccc32)c1 | – | – | – | – | – | –
N#CCCN(C(=S)NC(=O)c1ccco1)c1ccccc1F | · | 7.9µM | – | · | – | ·
COc1cc2cc(CN(Cc3nnnn3C3CCCC3)C3CCCC3)c(=O)[nH]c2cc1OC | – | – | – | – | – | –
COc1ccc(C(=O)NC(=S)Nc2cccc(NC(=O)c3ccco3)c2)cc1[N+](=O)[O-] | ? | 3.55µM | – | – | – | –
COc1ccc(Cc2nnc(NC(=O)c3c(-c4ccccc4)noc3C)s2)cc1 | – | – | – | – | – | –
CCN1CCc2c(sc(NC(=S)NC(=O)c3ccco3)c2C(N)=O)C1 | · | 7.94µM | – | · | · | ·
CCOC(=O)c1sc(Nc2ccc(OCC)cc2)nc1C | · | – | – | · | – | ·
O=C(CSc1ccc2nnc(-c3cccs3)n2n1)N1CCCC1 | · | ? | – | · | – | ·
CCN(CC)S(=O)(=O)c1cccc(-c2nnc(SC(C)C(N)=O)n2CCc2ccccc2)c1 (stereo not drawn) | – | – | – | – | – | –
Cc1ccccc1Nc1nc(-c2sc(NC(=O)c3ccc([N+](=O)[O-])cc3)nc2C)cs1 | – | ? | – | – | – | –
COc1cc(/C=C2\SC(c3ccc(C)cc3)=NC2=O)cc(OC)c1O | – | ? | 2µM | – | – | 22.4µM
CCCCn1c(C(C)NC(=O)CC)nc2ccccc21 (stereo not drawn) | – | – | – | – | – | –
CC(=O)N1N=C(c2ccc3ccccc3c2)OC12CCCC2 | · | ? | – | · | · | ·
Clc1ccc(OCc2nn3c(-c4ccccc4)nnc3s2)c(Cl)c1 | – | ? | – | – | – | ?
O=C(c1ccc(F)cc1)C1CCN(C(=S)Nc2ccccc2Cl)CC1 | · | – | – | · | – | ·
CCN(CC)S(=O)(=O)c1ccc2c(c1)nc(SCC(N)=O)n2-c1ccc(OC)cc1 | – | ? | ? | – | – | 22µM
CCCNC(=O)c1cc(-c2ccc(OC)cc2)n(CCCOC)c1C | – | ? | – | – | – | 8.9µM
C=CCN1C(=O)C(C)(C)Nc2ccccc21 | – | – | – | – | – | –
COc1ccccc1C(=O)N/C(=C\c1ccc(Br)cc1)C(=O)NCC(=O)O | · | – | – | – | – | –
SMILES | IMPase cell inh | ALDH1A1 block | NPSR antagonist | ALOX12 inhib | IMPase Li cell | HPGD inh
C#CCN(C)CCCOc1ccc(Cl)cc1Cl | – | – | – | – | – | 14.1µM
O=C(CN1CCN(C(=O)c2c(F)cccc2F)CC1)Nc1ccccc1F | – | 25µM | – | – | – | –
Cc1ccc(N2C(=O)CS/C2=C(\C(Cl)=C(Cl)Cl)[N+](=O)[O-])cc1 | – | 20µM | – | ? | – | –
CCN(CC(=O)Nc1ccc(OC)cc1)CC(=O)Nc1ccc(Br)cc1F | · | ? | – | · | – | ·
CC(=O)c1ccc(N2Cc3ccccc3/C2=N\C(=O)Nc2ccccc2)cc1 | – | – | – | – | – | –
O=S(=O)(NCCSc1nc2ccccc2o1)c1ccccc1 | – | ? | – | – | – | –
CCN(CC)c1ccc(NC(=O)C2CC3CCC2C3)cc1 (stereo not drawn) | – | 13µM | – | – | – | 18µM
c1ccc([P+](CC[P+](c2ccccc2)(c2ccccc2)c2ccccc2)(c2ccccc2)c2ccccc2)cc1 | · | –[13.5 µM] | · | –[11.4 µM] | – | –
Cc1[nH]n(-c2ccccc2)c(=O)c1C(c1ccc(C(=O)O)cc1)c1c(C)[nH]n(-c2ccccc2)c1=O | · | ? | – | – | – | ?
O=C(NC1CCS(=O)(=O)C1)C1C2CC3CC(C2)CC1C3 (stereo not drawn) | · | – | – | · | ? | ·
Cc1ccc(N/C=C/C(=O)c2sc(-c3ccccc3)nc2C)cc1 | ? | 11.2µM | – | – | – | –
O=c1cnc2ccccc2n1CC1CCCCC1 | – | ? | ? | – | – | –
Clc1ccccc1C1=CC(c2ccco2)n2nnnc2N1 (stereo not drawn) | · | 12.6µM | – | · | – | ·
O=c1[nH]c(SCc2ccc(Cl)cc2)nc2c1CCC2 | – | – | – | – | – | 4.5µM
C[C@H](NC(=O)Cc1cccc2ccccc12)C(=O)NCc1ccccc1 | · | – | – | · | – | ·
CCOc1ccc(C(=O)NC(=S)Nc2cccc(NC(=O)c3ccco3)c2)cc1[N+](=O)[O-] | – | 3.16µM | – | ? | – | –
O=C(NC1CCCCC1)C(c1ccc2ncccc2c1)N(Cc1ccc(F)cc1)C(=O)c1ccc2c(c1)OCCO2 (stereo not drawn) | – | ? | 13µM | – | – | –
O=C(O)CN1CCCC1=Nc1ccccc1 | – | 89µM | – | – | – | –
CCOc1cc(NC(=S)Nc2cccc(OC)c2)c(OCC)cc1NC(=O)C1CC1 | – | – | – | ? | – | –
Cc1nc(-c2ccccc2)c(-c2ccccc2)[nH]1 | – | – | – | – | – | ?
CCN1c2ccccc2NC2C1C(C(C)=O)C(=O)N2c1ccc(Cl)cc1 (stereo not drawn) | – | 14.1µM | – | ? | – | –
O=C(Nc1ccc(Oc2cccc(C(F)(F)F)c2)nc1)c1ccco1 | · | 39.8µM | – | · | · | ·
CCOC(=O)c1sc(NC(=O)CSc2nc(C)cc(-c3ccccc3)n2)c(C#N)c1C | – | 3.2µM | – | – | – | 7.1µM
CCCCC(=O)Nc1cccc(-c2nc3ncccc3o2)c1 | – | ? | –[7.67 µM] | – | – | ?
CC(=O)c1ccc(-n2c(CCC(=O)O)ccc2-c2cccs2)cc1 | – | 3.55µM | – | – | – | –
SMILES | IMPase cell inh | ALDH1A1 block | NPSR antagonist | ALOX12 inhib | IMPase Li cell | HPGD inh
O=c1c(-c2ccc(O)cc2)coc2cc(O)ccc12 | – | ? | – | –[0.00818 µM] | – | ?
Cc1ccc2cc(C)c(SCC(=O)NCc3ccco3)nc2c1 | · | 14µM | ? | · | – | ·
CCOC(=O)C1CCN(c2c(NCc3ccc(N(C)C)cc3)c(=O)c2=O)CC1 | · | · | – | · | · | ·
OCCN(Cc1ccccc1)Cc1ccc(Cl)cc1Cl | – | ? | – | – | – | –
CCCC(=O)Nc1ccc(Nc2ccccc2)cc1 | · | ? | – | – | – | 16µM
COc1ccc(OC)c(N=c2ssnc2Cl)c1 | – | 1.6µM | – | 8.9µM | – | 3.2µM
Cc1ccc(C(CC(=O)NCc2ccco2)c2ccccc2)c(O)c1 (stereo not drawn) | – | – | – | – | – | 16µM
Cc1cccc(C(=O)NC(=S)Nc2ccc(S(=O)(=O)N(C)c3ccccc3)cc2)c1 | – | 20µM | – | ? | – | –
